Many of the other results were omitted from the sample, so hits are more common in it than they were.
Pf Dd2 growth: blocks in vitro growth of P. falciparum Dd2. P. falciparum Dd2 growth, SYBR Green, 72 h. AID 1347417. Potency, µM (highest dose often 28.9 µM), actives largely listed as inhibitors. hit rate 4.3% among 120,000; active means well fitted inhibition curve with a large enough effect; further: nearly all actives have a fitted effect of over 65% in size
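Readout: SYBR Green fluorescence, 485 nm excitation, 535 nm emission, after ~16 h lysis at 37C. Before that, Dd2-infected red cells (2.5% hematocrit) grew 72 h with compound, 29 uM top final concentration.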
Each line names hits and unclear results; the compound was inactive in the other large screens.

COc1ccc(-n2cc(-c3ccc4c(c3)OCO4)n(CC(=O)Nc3cccc(C)c3)c2=O)cc1	Pf Dd2 growth 12.6µM
CCSC1=NC2(CCN(C(=O)NC3CCCCC3)CC2)N=C1c1ccc(OC)cc1	Pf Dd2 growth 7.1µM
Cc1ccc(C)c(NC(=O)Cn2c(=O)n(-c3ccccc3)c(=O)c3c2cc(C)n3C)c1	none
O=C(Cn1cccc1-c1nc(-c2ccccc2)no1)NCc1ccc(Cl)cc1	none
COCC(=O)N1CCc2cc(OC)c(OC)cc2C1COc1ccc2c(C)cc(=O)oc2c1 (stereo not drawn)	none
OC1(c2csc(CN3CCc4ccccc4C3)n2)CCN(Cc2ccccc2F)CC1	none
O=[S+]([O-])(Nc1ccccc1)c1ccc2c(c1)OCCN(Cc1cncnc1)C2	none
Cc1ccc(C)c(N(C)C(=O)C2CCN(c3ncnc4c3nc3n4CCCCC3)CC2)c1	Pf Dd2 growth 8.91µM
Cc1noc(-c2ccco2)c1C(=O)NCCC(c1ccccc1)c1ccccc1	none
CC1Oc2ccc(NC(=O)c3ccccc3F)cc2CN(Cc2ccccc2F)C1=O (stereo not drawn)	none
COCC(=O)N1CCN2C(=O)c3cc(-c4ccc5c(c4)OCO5)ccc3NC(=O)[C@H]2C1	none
CC(C)(C)C(=O)N1CC[C@@H](CC(=O)O)[C@@H](CCN2CCN(c3ccc(F)cc3)CC2)C1	none
CCc1ccc2oc(-c3cccc(NC(=O)c4ccc(N5CCC(C)CC5)c([N+](=O)[O-])c4)c3)nc2c1	Pf Dd2 growth 7.9µM
O=C(NCc1nnc2ccc(-c3ccccc3)nn12)c1cccc(C(F)(F)F)c1	none
N#Cc1ccc(-c2nc(C(=O)NCC3CCCCC3)no2)cc1	none
Cn1ncc(N2CCCC(CC(=O)NC3CCCCC3)C2)cc1=O (stereo not drawn)	none
O=C(Nc1ccccc1)N1Cc2[nH]cnc2C[C@H]1c1nc(-c2ccccc2)no1	none
Cc1nn(-c2ccccc2)c2nc(C3CC3)cc(C(=O)NCc3ccccc3Cl)c12	none
CC(=O)N[C@H]1CC[C@]2(C)CCC([C@H](C)C(=O)NCc3ccc(F)cc3)[C@H](O)[C@H]2[C@@H]1C (stereo partly drawn)	none
COc1ccccc1-c1nc(C2CC(=O)N(C3CCCCC3)C2)no1 (stereo not drawn)	none
CCCn1c(C)cnc1CC1CCN(C(=O)NC)C1 (stereo not drawn)	none
CN1C(=O)C(CC(=O)NCC2CCN(Cc3cccc(F)c3)CC2)=C2CCCCC21 (stereo not drawn)	none
O=C(Cc1ccsc1)N1CCC2(CC1)N=C(c1ccccc1)NO2	none
COC1CN(c2ccc(C)cc2)C12CCN(C(=O)CC(C)C)CC2 (stereo not drawn)	none
COc1ccccc1C(=O)Nc1c(C(=O)N(CCN(C)C)Cc2ccco2)oc2ccccc12	Pf Dd2 growth 6.31µM
CNC(=O)N1CCCCCCn2c(nnc2-c2ccc(F)cc2)CC1	none
COC(=O)c1ccc(OCC2c3cc(OC)c(OC)cc3CCN2C(=O)c2ccccc2F)cc1 (stereo not drawn)	Pf Dd2 growth 10µM
COc1ccccc1N1CCN([C@@H]2[C@H](O)[C@H](CO)O[C@@H]2CNC(=O)NC(C)C)CC1	none
CC(C)CCN(C1CCOCC1)C1CCN(C(=O)c2ccncc2)CC1	none
COc1cccc(-c2cc3c(=O)n(CCNC(=O)c4ccc(C(C)(C)C)cc4)ccn3n2)c1	Pf Dd2 growth 1.1µM
CC(C)(Oc1nn(CCN2CCOCC2)c2ccccc12)C(=O)NCc1ccncc1	none
CCCN1CCCC12Cc1ccccc1CN(C(=O)CCCC(=O)O)C2 (stereo not drawn)	none
COc1cccc(NC(=O)C2CCN(c3cn[nH]c(=O)c3)C2)c1 (stereo not drawn)	none
Cc1n[nH]c(C)c1CCCN(C)c1cc(C2CC(N)C2)nc(N)n1 (stereo not drawn)	none
CS(=O)(=O)c1ccc2c(c1)nc1n2[C@@H](CNC2CCCCC2)COC1	none
CCOC(=O)c1[nH]c(C)c(CCC(=O)NCc2ccc(OC)cc2)c1C	none
COc1ncccc1-c1cc(C(=O)NCCN2CCOCC2)c2c(c1)ncn2C	none
CCOC(=O)N1CCc2c(sc(NCc3cccc(F)c3)c2C(=O)Nc2ccc(OC)cc2OC)C1	Pf Dd2 growth 4µM
CCOC(=O)c1cccc(NC(=O)C2CCCN(c3nnc(C)c4c(C)n(-c5ccccc5)nc34)C2)c1 (stereo not drawn)	none
NS(=O)(=O)c1ccc(C(=O)N2CCCC(c3ccn[nH]3)C2)cc1 (stereo not drawn)	none
COc1ccc(-c2cn3c(n2)sc2cc(C(=O)NC4CCCCC4)ccc23)cc1	none
CCOc1ccc(CN(CCc2ccc3c(c2)OCO3)Cc2ccc(C)cc2)cc1	Pf Dd2 growth 10µM
O=C1CCCCCN1C1CCN(Cc2cccnc2)CC1	none
COc1ccc(CN2CCc3nc(C)nc(-c4ccc(O)cc4)c3C2)cc1	none
CCOC(=O)c1[nH]c2c(c1Cc1ccccc1C)C(=O)CC(c1ccccc1)C2 (stereo not drawn)	Pf Dd2 growth 8.91µM
CCCNC(=O)N1CCC(N2CC(OCC3CC3)C23CCCCC3)CC1 (stereo not drawn)	Pf Dd2 growth 8.9µM
COCC(=O)N[C@@H]1CN(Cc2ccc(Br)o2)C[C@H]1CO	none
Cc1cccc(-n2nc(C)c(CCC(=O)NC3CC3)c2Oc2ccccc2C)c1	none
O=C(c1cccc(F)c1)N1CCC(Oc2ccccc2-c2nc(C3CCOCC3)no2)C1 (stereo not drawn)	none
COc1ccc(N2C(=O)C3(CCCCC3)C2C(=O)NCCCN2CCCC2=O)cc1 (stereo not drawn)	none
COc1ccc(CCNC(=O)c2c(OC)cc(=O)n3c2CCCC3)cc1OC	none
Cc1ccc(C2Cn3nnc(C(=O)N4CCC(C(=O)NCCc5cccs5)CC4)c3CO2)cc1 (stereo not drawn)	none
O=C(Nc1ccc(-c2nnc3n2CCCC3)cc1)Nc1ccccc1F	none

Screening results: PubChem BioAssay, National Center for Advancing Translational Sciences (NCATS)
